Assay results from the supplement of paper PMC3334620.
Whole data set: some 33,000 sequences, median “E-score (-0.5 to 0.5)” near -0.032, cut for the highest 2% near 0.36. This excerpt belongs to a sample that is enriched for the highest values.

Target: T1, Sko1 (UniProt Q02100)
T1 sequence: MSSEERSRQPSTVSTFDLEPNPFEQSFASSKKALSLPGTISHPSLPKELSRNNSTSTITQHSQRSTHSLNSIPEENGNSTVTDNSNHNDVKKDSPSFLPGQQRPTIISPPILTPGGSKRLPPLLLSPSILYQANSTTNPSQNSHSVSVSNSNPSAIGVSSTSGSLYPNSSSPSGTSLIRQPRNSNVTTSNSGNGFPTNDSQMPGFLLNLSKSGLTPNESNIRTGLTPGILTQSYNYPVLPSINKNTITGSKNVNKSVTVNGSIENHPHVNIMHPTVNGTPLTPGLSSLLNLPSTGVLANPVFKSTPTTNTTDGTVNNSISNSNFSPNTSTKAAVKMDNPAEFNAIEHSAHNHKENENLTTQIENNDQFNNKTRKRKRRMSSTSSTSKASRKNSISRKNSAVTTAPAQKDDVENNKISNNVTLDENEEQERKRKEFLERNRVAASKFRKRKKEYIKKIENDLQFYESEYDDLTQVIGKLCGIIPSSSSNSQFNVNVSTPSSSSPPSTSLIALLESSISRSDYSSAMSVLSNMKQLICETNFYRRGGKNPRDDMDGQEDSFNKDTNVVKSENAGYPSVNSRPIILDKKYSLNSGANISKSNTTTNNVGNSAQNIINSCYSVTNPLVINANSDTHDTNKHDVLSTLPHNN
Assay: PBM E-score (8-mer binding enrichment) (E-score (-0.5 to 0.5)); higher = stronger / more preferred TF binding
Conditions: protein concentration: 200 nM; construct: GST-full length
In short: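 GST-tagged yeast TFs (full-length or DNA-binding domain) were made by PURExpress in vitro transcription/translation and applied at about 100-200 nM to universal all-10-mer Agilent arrays. The arrays were made double-stranded by primer extension, on fresh or once-stripped slides. Bound protein was detected with fluorescent anti-GST, and scans were normalised with masliner. Each ungapped eight-base word, pooled with its reverse complement, received an E-score (modified Wilcoxon-Mann-Whitney statistic) from the Universal PBM Analysis Suite.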

Sequence | PBM E-score
ACGTAAAG | 0.461
ATGATGCC | 0.244
CCGACGTA | 0.415
CACGTTTA | 0.321
CGGGGCGC | -0.313
AATAACGT | 0.426
CATCCCTC | -0.245
CCACGTTC | 0.0509
ATTACCTG | 0.067
ATGGCTCC | -0.249
ATCCTGTC | -0.0275
AGCCTTTA | 0.0785
ATATTTCG | 0.235
ACGCCATG | 0.368
CCGTGGTA | -0.172
AGATTACG | 0.459
AACGCACA | 0.161
CGTACGAA | 0.269
CACAGTCA | -0.095
TCGTAGCA | 0.217
AACGGAGT | -0.09
GCGACGCC | -0.0621
AGACATAA | 0.0234
AATACGGC | 0.0384
TCATAGAA | 0.219

Sequence | PBM E-score
CGTGAATC | 0.13
CGTATACG | 0.393
GAAACCCC | -0.221
AACGTATT | 0.434
CTGAATAC | 0.15
AATGAGGT | 0.324
AACACGTT | 0.313
ACGTATCG | 0.452
AAGTAAAG | -0.152
ATCACGCG | 0.254
CGTCACGC | 0.433
ACATAGGG | -0.181
CTTGTGCA | -0.154
CGATTACC | -0.0987
CTACATTA | 0.00265
AGATTACT | 0.201
GTACGCAC | 0.303
GGTCTGGA | -0.25
ACGTAGTA | 0.446
ATGTATTG | 0.196
CGAGCACA | -0.00253
ACGTAGAC | 0.415
AAATTCTG | 0.052
CAAAGGGC | -0.252
ATACGTTC | 0.374

Sequence | PBM E-score
CATTACGG | 0.292
ACGTGGCT | 0.321
GTCGTAGA | 0.166
ACGTCAAT | 0.46
CGGCATAC | -0.00615
CTTCTCTA | -0.284
ACGTACCA | 0.444
CAGCGTCA | 0.269
GTATGTCA | 0.398
AGTACGCG | 0.236
GATGACCC | -0.0957
ATGTGTTG | 0.203
CGTAAGCC | 0.203
ACCCGTCG | -0.238
CCTATGCC | -0.3
GTCGTAAC | 0.267
CCCACGGC | -0.145
CTTCGCGC | 0.217
CAAACGCA | 0.0771
TTCATAAA | 0.0982
CTATAGGA | 0.0338
AGGGTACT | -0.236
CACGTTAA | 0.244
ACGTAAGC | 0.455
CCGTACAC | -0.0557

Sequence | PBM E-score
AGCGCGAT | -0.0488
ATGGCGTG | 0.336
CAAGAAGA | -0.0303
ACGTGGCG | 0.368
TAAACGTA | 0.42
ATGATGAC | 0.327
GGCACGCA | -0.00979
CATCTTAC | 0.228
ATCGTCTC | -0.0603
CAGGTAAC | -0.118
ACGCGTGA | 0.32
CTTCTCAA | -0.04
GATGCGTA | 0.272
CTACGTAC | 0.449
AGAGTTCC | -0.269
CGTATTTC | 0.367
AGTCGTCA | 0.37
CCGCGTAA | 0.318
AACGTCGG | 0.182
AAAATTCC | -0.152
GTGCGTTA | 0.259
ACGGTAGG | -0.189
ACCACGCC | -0.125
AGGATGTG | -0.206
AAGTGTCT | -0.135

Sequence | PBM E-score
ACATTGAA | 0.166
ACATCATC | 0.43
AGTATTAA | 0.261
AACATACG | 0.387
GATGACGC | 0.473
GCGTGCCA | -0.151
AGTCCTTC | -0.375
ACCGGCCT | -0.0244
ATGTGTGC | -0.0761
CAAGAGCA | -0.0878
GCGATGAC | 0.374
ACTTTACG | 0.379
ACCTCCGG | -0.282
GTAGATTA | 0.269
AAACACGT | 0.413
AACTCGAG | -0.00786
AACCACGA | -0.0344
AGCGAACC | 0.0124
CAGCATCG | -0.332
CATGCGTC | 0.161
ATCACGTA | 0.465
CCCGTAAC | -0.105
TCACAACA | 0.251
TGACGCCA | 0.453
AATCAGGT | 0.113

Sequence | PBM E-score
AGCACGTC | 0.309
ACGTGTCT | 0.381
ACGTGATG | 0.442
AACCGCAC | 0.0215
GGACGACA | 0.0412
TCCGAACA | -0.124
ACGTTTAC | 0.345
CTGATCCC | -0.269
CGTTGCAC | 0.11
AAGTCCAA | 0.0276
ATGTCACA | 0.324
ACGTGCGC | 0.381
GCCACGGA | -0.215
CCGTAACG | -0.103
GCGTATGA | 0.337
AGTCAATC | 0.017
CGGTAGCC | 0.0295
AGGTACCT | -0.19
AATGCGTG | 0.214
GCGTACAC | 0.213
TCGCTTAA | -0.0032
AACGTAGT | 0.414
AGCCCAGG | -0.331
AATCACGA | 0.0581
ACCACGAA | 0.131

Sequence | PBM E-score
GACGTCGC | 0.334
AGTATGTA | 0.0841
CCGTAAGG | -0.15
CACGCACG | 0.204
AGATGGTC | -0.139
GTCTTTAA | 0.178
ATTGCGTA | 0.472
GCGCCACC | -0.291
GGCGTACA | -0.0526
AGCGTCAC | 0.252
AAGTACAT | 0.237
GCACGTCC | 0.0489
CCTATACC | -0.227
GATGACGA | 0.474
ACACGTGC | 0.346
CCCAATAC | 0.0194
TTGTGAAA | 0.119
AGTCATAC | 0.262
CGACGACA | 0.0871
CGCTCTCA | -0.0854
GAGCTCCA | -0.129
ACGTACCG | 0.372
ACTAACAG | 0.0358
AGACAGAT | 0.0457
AGGCGTCA | 0.256
